# According to ChEMBL document CHEMBL2218924, “A broad activity screen in support of a chemogenomic map for kinase signalling research and drug discovery” (Biochem J, 2013):
# Key:
# [1] = molecular target: T1, Serine/threonine-protein kinase TBK1 (Homo sapiens) (UniProt Q9UHD2); conditions: at 10 µM
# T1 sequence (whole entry): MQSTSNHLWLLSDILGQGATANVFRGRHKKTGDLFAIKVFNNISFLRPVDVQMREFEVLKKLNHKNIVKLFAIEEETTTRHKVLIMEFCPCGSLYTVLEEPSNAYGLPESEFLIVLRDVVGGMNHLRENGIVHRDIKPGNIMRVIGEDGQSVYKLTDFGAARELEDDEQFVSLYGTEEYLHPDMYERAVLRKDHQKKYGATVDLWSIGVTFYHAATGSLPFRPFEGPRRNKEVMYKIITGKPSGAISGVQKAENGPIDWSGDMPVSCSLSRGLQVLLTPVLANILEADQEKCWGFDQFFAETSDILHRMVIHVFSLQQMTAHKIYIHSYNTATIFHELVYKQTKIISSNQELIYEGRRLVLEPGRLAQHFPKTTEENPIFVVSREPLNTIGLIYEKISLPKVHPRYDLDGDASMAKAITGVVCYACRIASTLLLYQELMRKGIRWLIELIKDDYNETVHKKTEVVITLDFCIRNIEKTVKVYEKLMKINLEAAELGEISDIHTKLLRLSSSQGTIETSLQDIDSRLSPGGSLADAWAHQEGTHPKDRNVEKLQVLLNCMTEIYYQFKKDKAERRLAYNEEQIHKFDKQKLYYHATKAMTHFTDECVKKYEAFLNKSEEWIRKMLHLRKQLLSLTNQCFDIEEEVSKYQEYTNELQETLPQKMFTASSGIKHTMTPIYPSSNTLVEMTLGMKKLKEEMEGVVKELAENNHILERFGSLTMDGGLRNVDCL
# [2] = molecular target: T2, TGF-beta receptor type-1 (Homo sapiens) (UniProt P36897); conditions: at 1 µM
# T2 sequence (whole entry): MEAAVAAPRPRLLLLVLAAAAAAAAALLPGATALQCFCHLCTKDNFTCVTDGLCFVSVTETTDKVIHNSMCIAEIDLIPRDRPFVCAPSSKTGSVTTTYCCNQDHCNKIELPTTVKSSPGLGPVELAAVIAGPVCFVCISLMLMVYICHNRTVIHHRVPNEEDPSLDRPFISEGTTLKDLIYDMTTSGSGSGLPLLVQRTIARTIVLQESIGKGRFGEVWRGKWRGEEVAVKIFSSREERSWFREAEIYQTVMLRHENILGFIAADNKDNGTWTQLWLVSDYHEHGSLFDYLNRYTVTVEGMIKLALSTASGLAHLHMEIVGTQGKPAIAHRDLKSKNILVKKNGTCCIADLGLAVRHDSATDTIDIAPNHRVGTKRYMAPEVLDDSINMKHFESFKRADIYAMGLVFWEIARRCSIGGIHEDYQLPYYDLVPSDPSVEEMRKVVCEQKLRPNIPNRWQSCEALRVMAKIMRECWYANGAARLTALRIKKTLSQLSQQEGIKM
# [3] = molecular target: T2, TGF-beta receptor type-1 (Homo sapiens); conditions: at 10 µM
# [4] = molecular target: Insulin-like growth factor 1 receptor (Homo sapiens) (UniProt P08069); conditions: at 1 µM
# Sequence of Insulin-like growth factor 1 receptor (Homo sapiens) (P08069 31-736 limits assumed): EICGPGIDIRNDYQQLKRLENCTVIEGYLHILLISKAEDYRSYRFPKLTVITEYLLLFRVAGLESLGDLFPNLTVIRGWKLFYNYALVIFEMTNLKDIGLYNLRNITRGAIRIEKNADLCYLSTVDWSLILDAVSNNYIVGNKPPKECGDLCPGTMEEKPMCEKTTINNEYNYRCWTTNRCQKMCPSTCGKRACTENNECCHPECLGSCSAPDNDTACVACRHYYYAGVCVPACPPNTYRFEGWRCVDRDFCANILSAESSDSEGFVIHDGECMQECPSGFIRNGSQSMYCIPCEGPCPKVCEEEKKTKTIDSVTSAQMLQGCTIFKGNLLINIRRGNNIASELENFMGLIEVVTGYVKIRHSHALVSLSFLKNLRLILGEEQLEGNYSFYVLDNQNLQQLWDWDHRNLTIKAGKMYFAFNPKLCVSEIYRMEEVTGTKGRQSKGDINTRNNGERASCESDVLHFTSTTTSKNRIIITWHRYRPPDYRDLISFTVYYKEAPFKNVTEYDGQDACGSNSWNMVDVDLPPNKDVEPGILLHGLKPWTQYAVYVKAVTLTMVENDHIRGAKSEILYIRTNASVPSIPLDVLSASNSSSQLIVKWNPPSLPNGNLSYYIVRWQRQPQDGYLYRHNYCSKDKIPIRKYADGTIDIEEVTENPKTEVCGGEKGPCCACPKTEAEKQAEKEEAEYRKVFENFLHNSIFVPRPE
# Sequence of Insulin-like growth factor 1 receptor (Homo sapiens) (P08069 741-1367 limits assumed): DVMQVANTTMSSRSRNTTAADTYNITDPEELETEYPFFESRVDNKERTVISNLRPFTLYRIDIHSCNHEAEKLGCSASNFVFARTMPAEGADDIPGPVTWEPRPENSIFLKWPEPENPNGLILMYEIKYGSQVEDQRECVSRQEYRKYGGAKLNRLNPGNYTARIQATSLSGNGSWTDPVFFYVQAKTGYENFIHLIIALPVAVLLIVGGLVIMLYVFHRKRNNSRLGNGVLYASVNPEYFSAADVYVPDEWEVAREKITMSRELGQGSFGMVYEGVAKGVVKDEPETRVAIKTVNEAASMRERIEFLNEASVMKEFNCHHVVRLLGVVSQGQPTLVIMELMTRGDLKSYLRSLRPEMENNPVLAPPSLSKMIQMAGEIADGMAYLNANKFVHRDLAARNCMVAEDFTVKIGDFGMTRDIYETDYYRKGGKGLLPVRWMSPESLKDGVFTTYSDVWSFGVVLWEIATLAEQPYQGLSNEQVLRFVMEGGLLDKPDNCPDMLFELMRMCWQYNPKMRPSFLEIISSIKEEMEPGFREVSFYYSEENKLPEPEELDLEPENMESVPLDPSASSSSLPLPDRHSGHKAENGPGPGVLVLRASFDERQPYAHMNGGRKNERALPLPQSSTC
# [5] = molecular target: Insulin-like growth factor 1 receptor (Homo sapiens) (UniProt P08069); conditions: at 10 µM
# [6] = molecular target: T3, Inhibitor of nuclear factor kappa-B kinase subunit alpha (Homo sapiens) (UniProt O15111); conditions: at 1 µM
# T3 sequence (whole entry): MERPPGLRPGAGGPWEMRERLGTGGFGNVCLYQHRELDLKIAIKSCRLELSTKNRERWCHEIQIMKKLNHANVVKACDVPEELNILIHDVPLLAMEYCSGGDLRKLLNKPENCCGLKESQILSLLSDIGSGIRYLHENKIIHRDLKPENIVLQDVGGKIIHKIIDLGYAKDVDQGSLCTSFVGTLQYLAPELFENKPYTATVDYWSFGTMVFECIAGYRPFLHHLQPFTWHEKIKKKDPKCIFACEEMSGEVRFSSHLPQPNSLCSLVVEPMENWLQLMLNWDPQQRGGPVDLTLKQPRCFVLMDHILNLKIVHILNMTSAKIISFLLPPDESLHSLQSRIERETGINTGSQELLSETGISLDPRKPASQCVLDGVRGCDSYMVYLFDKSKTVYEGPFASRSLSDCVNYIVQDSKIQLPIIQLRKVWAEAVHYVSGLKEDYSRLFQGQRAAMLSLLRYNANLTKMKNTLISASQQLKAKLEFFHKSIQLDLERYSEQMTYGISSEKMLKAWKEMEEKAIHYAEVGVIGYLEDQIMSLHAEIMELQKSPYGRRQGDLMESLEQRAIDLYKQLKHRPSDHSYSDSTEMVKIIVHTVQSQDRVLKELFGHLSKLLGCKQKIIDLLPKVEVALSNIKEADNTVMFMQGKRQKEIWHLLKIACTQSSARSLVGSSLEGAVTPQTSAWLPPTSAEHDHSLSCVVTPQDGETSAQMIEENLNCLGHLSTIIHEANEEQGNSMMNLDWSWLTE
# [7] = molecular target: T3, Inhibitor of nuclear factor kappa-B kinase subunit alpha (Homo sapiens); conditions: at 10 µM
# [8] = molecular target: T4, Inhibitor of nuclear factor kappa-B kinase subunit beta (Homo sapiens) (UniProt O14920); conditions: at 1 µM
# T4 sequence (whole entry): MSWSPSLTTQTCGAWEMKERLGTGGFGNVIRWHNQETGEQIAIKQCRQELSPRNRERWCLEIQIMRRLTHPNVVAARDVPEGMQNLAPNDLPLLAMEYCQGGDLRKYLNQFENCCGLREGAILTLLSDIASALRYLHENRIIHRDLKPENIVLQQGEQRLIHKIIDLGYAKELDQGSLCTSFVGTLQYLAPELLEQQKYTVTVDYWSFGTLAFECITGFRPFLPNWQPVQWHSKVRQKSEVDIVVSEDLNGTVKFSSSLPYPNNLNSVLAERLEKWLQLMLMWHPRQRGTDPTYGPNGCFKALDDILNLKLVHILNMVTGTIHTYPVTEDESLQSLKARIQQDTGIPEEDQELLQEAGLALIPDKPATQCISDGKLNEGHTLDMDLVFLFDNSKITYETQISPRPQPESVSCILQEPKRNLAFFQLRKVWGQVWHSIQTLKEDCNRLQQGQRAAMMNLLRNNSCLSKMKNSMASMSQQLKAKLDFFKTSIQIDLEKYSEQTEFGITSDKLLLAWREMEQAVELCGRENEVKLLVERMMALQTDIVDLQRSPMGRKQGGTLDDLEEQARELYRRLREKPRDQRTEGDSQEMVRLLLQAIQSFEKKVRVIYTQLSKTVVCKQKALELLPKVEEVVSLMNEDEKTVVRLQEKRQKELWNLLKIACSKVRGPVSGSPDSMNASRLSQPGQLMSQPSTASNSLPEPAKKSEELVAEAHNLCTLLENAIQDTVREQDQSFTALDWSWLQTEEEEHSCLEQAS
# [9] = molecular target: T4, Inhibitor of nuclear factor kappa-B kinase subunit beta (Homo sapiens); conditions: at 10 µM
# [10] = molecular target: Insulin receptor (Homo sapiens) (UniProt P06213); conditions: at 1 µM
# Sequence of Insulin receptor (Homo sapiens) (P06213 28-758 limits assumed): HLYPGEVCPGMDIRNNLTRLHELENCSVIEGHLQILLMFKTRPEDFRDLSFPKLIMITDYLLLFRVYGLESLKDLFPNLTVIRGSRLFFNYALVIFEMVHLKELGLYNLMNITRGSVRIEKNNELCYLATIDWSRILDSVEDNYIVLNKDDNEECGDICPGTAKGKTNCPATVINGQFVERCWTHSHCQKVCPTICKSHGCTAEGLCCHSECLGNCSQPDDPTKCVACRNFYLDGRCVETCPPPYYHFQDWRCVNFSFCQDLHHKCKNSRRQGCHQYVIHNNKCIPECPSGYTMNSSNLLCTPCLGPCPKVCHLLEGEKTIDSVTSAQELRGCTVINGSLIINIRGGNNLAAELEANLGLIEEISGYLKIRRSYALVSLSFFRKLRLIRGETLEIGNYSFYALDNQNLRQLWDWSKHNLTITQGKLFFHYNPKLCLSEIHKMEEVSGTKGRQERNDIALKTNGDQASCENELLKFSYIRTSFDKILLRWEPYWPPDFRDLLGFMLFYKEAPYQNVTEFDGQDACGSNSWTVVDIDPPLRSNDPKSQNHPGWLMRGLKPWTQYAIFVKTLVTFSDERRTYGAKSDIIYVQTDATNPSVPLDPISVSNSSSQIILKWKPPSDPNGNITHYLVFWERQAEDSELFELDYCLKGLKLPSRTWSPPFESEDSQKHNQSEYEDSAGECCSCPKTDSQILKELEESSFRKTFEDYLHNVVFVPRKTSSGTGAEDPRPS
# Sequence of Insulin receptor (Homo sapiens) (P06213 763-1382 limits assumed): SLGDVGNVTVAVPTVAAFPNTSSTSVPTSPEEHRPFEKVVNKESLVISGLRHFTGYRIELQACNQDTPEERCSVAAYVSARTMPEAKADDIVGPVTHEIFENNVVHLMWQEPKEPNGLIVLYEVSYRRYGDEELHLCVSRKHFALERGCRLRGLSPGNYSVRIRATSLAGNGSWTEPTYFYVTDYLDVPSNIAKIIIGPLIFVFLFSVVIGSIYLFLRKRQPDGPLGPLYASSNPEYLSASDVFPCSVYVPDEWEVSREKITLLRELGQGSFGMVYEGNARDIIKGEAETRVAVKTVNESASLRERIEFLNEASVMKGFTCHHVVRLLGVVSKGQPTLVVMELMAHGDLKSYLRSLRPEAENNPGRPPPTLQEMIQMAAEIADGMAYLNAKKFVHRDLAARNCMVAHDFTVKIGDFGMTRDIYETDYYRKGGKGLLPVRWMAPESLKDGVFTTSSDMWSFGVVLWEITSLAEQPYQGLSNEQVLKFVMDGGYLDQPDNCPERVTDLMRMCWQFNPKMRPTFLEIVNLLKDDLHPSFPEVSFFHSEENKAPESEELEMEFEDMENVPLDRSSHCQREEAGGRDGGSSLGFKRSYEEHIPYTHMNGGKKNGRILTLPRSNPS
structure (smiles),measurement,setting,value
COc1cc2ncnc(Nc3ccc(O)c(Br)c3)c2cc1OC,residual activity,[1],15%
same,residual activity,[2],79%
same,residual activity,[3],71%
same,residual activity,[4],87%
same,residual activity,[5],81%
same,residual activity,[6],97%
same,residual activity,[7],72%
same,residual activity,[8],97%
same,residual activity,[9],82%
same,residual activity,[10],114%
